Where “and” joins values, the source holds several entries; their conditions need not be identical. Equal entries are not always repeated. Out of some 5,500 compounds screened, about 2,000 (36%) were called active. Another 18% or so got no clear call; they are omitted. Rule as the data show it: active = normalized growth mostly below about 0.91 (no sharp cut-off); inconclusive = no clear call, values can overlap the other calls; inactive = mostly above about 0.92. The list shows a part of the results.
Test: chemical genetic growth profiling, strain panel (AID 1159580);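 also: tested at 20 µM; growth read once vehicle control cultures reached saturation at 30 °C; 1 = growth at the plate median or of vehicle wells; lower values mean less growth of the strain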
Details: S. cerevisiae deletion strains, growth OD

Measured: normalized growth

CC(=O)Oc1cccc2c1C(=O)c1c(OC(C)=O)cc(C(=O)O)cc1C2=O
inactive: locus YAL013W, strain DEP1, stronger effect = lower value 1 | locus YAL021C, strain ccr4, stronger effect = lower value 0.969 | locus YAL030W, strain snc1, stronger effect = lower value 0.93 | locus YBR009C, strain hhf1, stronger effect = lower value 0.919 | locus YBR021W, strain FUR4, stronger effect = lower value 0.994 | locus YBR023C, strain chs3, stronger effect = lower value 0.918 | locus YBR171W, strain sec66, stronger effect = lower value 0.957 | locus YBR229C, strain ROT2, stronger effect = lower value 1.01 | locus YBR279W, strain paf1, stronger effect = lower value 0.972 | locus YCL011C, strain gbp2, stronger effect = lower value 0.923 | locus YCL016C, strain dcc1, stronger effect = lower value 0.946 | locus YCL069W, strain vba3, stronger effect = lower value 0.951 | locus YCR088W, strain abp1, stronger effect = lower value 0.929 | locus YDL005C, strain med2, stronger effect = lower value 0.943 | locus YDL035C, strain GPR1, stronger effect = lower value 1.01 | locus YDL040C, strain nat1, stronger effect = lower value 0.961 | locus YDL074C, strain BRE1, stronger effect = lower value 1.03 | locus YDL101C, strain DUN1, stronger effect = lower value 1.01 | locus YDL134C, strain PPH21, stronger effect = lower value 1.02 | locus YDL185W, strain tfp1, stronger effect = lower value 0.993 | locus YDR001C, strain nth1, stronger effect = lower value 0.93 | locus YDR137W, strain rgp1, stronger effect = lower value 0.97 | locus YDR150W, strain NUM1, stronger effect = lower value 1 | locus YDR159W, strain sac3, stronger effect = lower value 0.9 | locus YDR162C, strain NBP2, stronger effect = lower value 0.99 | locus YDR195W, strain ref2 0.991 | locus YDR334W, strain swr1, stronger effect = lower value 0.957 | locus YDR335W, strain msn5, stronger effect = lower value 0.949 | locus YDR392W, strain spt3, stronger effect = lower value 0.84 | locus YEL003W, strain gim4, stronger effect = lower value 0.954 | locus YEL037C, strain rad23, stronger effect = lower value 0.962 | locus YEL061C, strain CIN8 (second series), stronger effect = lower value 0.932 | locus YEL061C, strain CIN8, stronger effect = lower value 0.992 | locus YER016W, strain bim1, stronger effect = lower value 0.945 | locus YER111C, strain swi4, stronger effect = lower value 0.963 | locus YER155C, strain BEM2, stronger effect = lower value 1.01 | locus YER167W, strain BCK2, stronger effect = lower value 1 | locus YFR010W, strain ubp6, stronger effect = lower value 0.943 | locus YGL078C, strain dbp3, stronger effect = lower value 1 | locus YGL173C, strain kem1, stronger effect = lower value 0.929 | locus YGL227W, strain vid30, stronger effect = lower value 0.962 | locus YGL248W, strain PDE1, stronger effect = lower value 1.01 | locus YGL253W, strain hxk2, stronger effect = lower value 0.932 | locus YGR078C, strain PAC10, stronger effect = lower value 1 | locus YGR229C, strain SMI1, stronger effect = lower value 1.02 | locus YHR013C, strain ard1, stronger effect = lower value 0.991 | locus YHR027C, strain rpn1, stronger effect = lower value 0.942 | locus YHR030C, strain SLT2, stronger effect = lower value 0.999 and 0.943 | locus YHR079C, strain IRE1, stronger effect = lower value 0.964 | locus YHR129C, strain ARP1, stronger effect = lower value 1.01 | locus YHR142W, strain chs7, stronger effect = lower value 0.939 | locus YIL066C, strain RNR3, stronger effect = lower value 1.02 | locus YIL073C, strain SPO22, stronger effect = lower value 0.995 | locus YIL125W, strain kgd1, stronger effect = lower value 1 | locus YJL095W, strain BCK1, stronger effect = lower value 0.994 and 0.953 | locus YJL115W, strain asf1, stronger effect = lower value 0.939 | locus YJL129C, strain trk1, stronger effect = lower value 1 | locus YJL134W, strain LCB3, stronger effect = lower value 1.01 | locus YJL154C, strain vps35, stronger effect = lower value 0.953 | locus YJL187C, strain SWE1 (second series), stronger effect = lower value 1.01 | locus YJL187C, strain SWE1, stronger effect = lower value 0.931 | locus YJR043C, strain POL32, stronger effect = lower value 0.998 | locus YJR066W, strain TOR1, stronger effect = lower value 0.902
active: locus YAL026C, strain drs2, stronger effect = lower value 0.896 | locus YBL061C, strain skt5, stronger effect = lower value 0.915 | locus YBR231C, strain swc5, stronger effect = lower value 0.874 | locus YCL029C, strain bik1, stronger effect = lower value 0.585 | locus YCL061C, strain MRC1, stronger effect = lower value 0.896 | locus YDL192W, strain arf1, stronger effect = lower value 0.175 | locus YDR069C, strain doa4, stronger effect = lower value 0.865 | locus YDR101C, strain arx1, stronger effect = lower value 0.438 | locus YDR297W, strain sur2, stronger effect = lower value 0.913 | locus YDR318W, strain mcm21, stronger effect = lower value 0.32 | locus YDR388W, stronger effect = lower value 0.171 | locus YDR502C, strain sam2, stronger effect = lower value 0.341 | locus YER015W, strain faa2, stronger effect = lower value 0.92 | locus YER110C, stronger effect = lower value 0.643 | locus YER155C, strain BEM2 (second series), stronger effect = lower value 0.858 | locus YGL086W, strain mad1, stronger effect = lower value 0.337 | locus YGL167C, strain pmr1, stronger effect = lower value 0.906 | locus YGL240W, strain doc1, stronger effect = lower value 0.832 | locus YGR135W, strain pre9, stronger effect = lower value 0.3 | locus YGR252W, strain gcn5, stronger effect = lower value 0.33 | locus YHR079C, strain IRE1 (second series), stronger effect = lower value 0.481 | locus YHR094C, strain hxt1, stronger effect = lower value 0.476 | locus YHR200W, strain rpn10, stronger effect = lower value 0.354 | locus YIR030C, strain dcg1, stronger effect = lower value 0.456 | locus YJL092W, strain hpr5, stronger effect = lower value 0.916 | locus YJL095W, strain BCK1 (second series), stronger effect = lower value 0.909 | locus YJL164C, strain tpk1, stronger effect = lower value 0.875 | locus YJL166W, strain qcr8, stronger effect = lower value 0.871 | locus YJL168C, strain set2, stronger effect = lower value 0.545

— PubChem BioAssay AID1159580 (chemical genetic matrix, 2015)
